The values below come from PubChem BioAssay (NCI).

Test systems include HCT-15 colon; HT29 colon; SNB-75 CNS; SNB-19 CNS; U251 CNS; PC-3 prostate; SK-MEL-5 melanoma; UACC-62 melanoma; LOX IMVI melanoma; SK-MEL-28 melanoma; SK-MEL-2 melanoma; EKVX NSCLC; SN12C renal; UO-31 renal; TK-10 renal; ACHN renal; CAKI-1 renal; A498 renal; CCRF-CEM leukemia; MOLT-4 leukemia.
Test in all cases: NCI-60 one-dose screen, 48 h (100 = growth as untreated, 0 = no growth, -100 = all killed)
What all share (conditions): 10 µM unless noted

Molecules are shown by their SMILES. Compounds without any hit were thinned out: in the full panel of roughly 83,000, 20% have a hit.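 The test compound was applied at a single concentration to cells in 96-well plates for 48 hours, and percent growth was recorded.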 Values without a mark were called inactive. The source made the active and inactive calls. How the source made its calls: active means growth percent below 10; inactive means the rest.

Regarding `CCNc1nc2cc(Nc3ccnc4cc(Cl)ccc34)ccc2o1`, the growth in the experiment with HCT-15 colon is 40.9%; with HT29 colon it was 31.5%; in the experiment with SNB-75 CNS, 83.7%; in the experiment with SNB-19 CNS, 84.4%; with U251 CNS, 74.4%; with PC-3 prostate it was 64.3%. The growth was 48.2% in the experiment with SK-MEL-5 melanoma; 70.9% in the experiment on UACC-62 melanoma; 58.5% in the experiment with LOX IMVI melanoma; 80.7% in the experiment on SK-MEL-28 melanoma; 81.2% with SK-MEL-2 melanoma; 86% in the experiment on EKVX NSCLC. Besides, the growth is 79.3% in the experiment with SN12C renal; 70.2% in the experiment with UO-31 renal; 81.9% in the experiment with TK-10 renal; 88.2% in the experiment with ACHN renal; 71.9% with CAKI-1 renal; 47% in the experiment with A498 renal. Besides, the growth in the experiment on CCRF-CEM leukemia was 76.8%.

With `CCOc1ccc(Nc2nc(-c3ccc4c(c3)NC(=O)CO4)cs2)cc1`, the growth was 51.3% in the experiment on HCT-15 colon; 62% in the experiment on HT29 colon; 56.8% in the experiment with SNB-75 CNS; 81.4% in the experiment with SNB-19 CNS; 66.8% in the experiment with U251 CNS; 24.6% in the experiment on PC-3 prostate. Further, the growth in the experiment on SK-MEL-5 melanoma is -11.2% (active); in the experiment on UACC-62 melanoma, 52.1%; with LOX IMVI melanoma, 43.9%; with SK-MEL-28 melanoma, 33.6%; with SK-MEL-2 melanoma, 81.3%; in the experiment on EKVX NSCLC, 89%. The growth with SN12C renal is 78.6%; in the experiment on UO-31 renal it was 63.7%; in the experiment on TK-10 renal it was 85.5%; with ACHN renal, 52.3%; in the experiment with CAKI-1 renal, 108%; in the experiment on A498 renal, 103%. Moreover, the growth in the experiment on CCRF-CEM leukemia is 32.9%; with MOLT-4 leukemia, 6.58% (active).

In the case of `CCN1C(=O)N(CC)C2Nn3c(s/c(=C\c4ccc(OC)cc4)c3=O)=NC21` (stereo not given), the growth in the experiment on HCT-15 colon was 32.2%; in the experiment with HT29 colon, 83.1%; in the experiment with SNB-75 CNS, 8.85% (active); in the experiment with SNB-19 CNS, 53.1%; in the experiment on U251 CNS, 39.3%; in the experiment with PC-3 prostate, 44.1%. Besides, the growth is 47.6% with SK-MEL-5 melanoma; 34.1% in the experiment with UACC-62 melanoma; 53.6% with LOX IMVI melanoma; 62.8% with SK-MEL-28 melanoma; 51.9% with SK-MEL-2 melanoma; 82.2% in the experiment on EKVX NSCLC. The growth in the experiment on SN12C renal was 62.6%; with UO-31 renal, 48.6%; in the experiment with TK-10 renal, 11.2%; in the experiment on ACHN renal, 42.7%; in the experiment with CAKI-1 renal, 31.9%; in the experiment with A498 renal, -2.46% (active). Moreover, the growth with CCRF-CEM leukemia is 53.2%.

Regarding `N#CC1=C(N)Oc2c(ccc3ccccc23)C1c1ccccc1Cl` (stereo not given), the growth was 10.7% in the experiment with HCT-15 colon; 70% in the experiment on HT29 colon; 13.3% with SNB-75 CNS; 32.9% in the experiment with SNB-19 CNS; 12.4% with U251 CNS; 20% in the experiment on PC-3 prostate. Further, the growth with SK-MEL-5 melanoma was 9.89% (active); in the experiment with UACC-62 melanoma it was 26.6%; in the experiment with LOX IMVI melanoma, 27.3%; with SK-MEL-28 melanoma, 50.5%; in the experiment on SK-MEL-2 melanoma, 55.9%; with EKVX NSCLC, 65.3%. The growth in the experiment with SN12C renal is 22.2%; in the experiment with UO-31 renal it was 43.2%; with TK-10 renal, 6.11% (active); in the experiment with ACHN renal it was 34%; in the experiment on CAKI-1 renal, 27.4%; in the experiment with A498 renal, -10.3% (active). Besides, in the experiment on CCRF-CEM leukemia, the growth was 29.6%.

Turning to `CC(=O)[C@H]1CCC/C=C/[C@@H]2C[C@H](O)C[C@H]2[C@H](O)/C=C/C(=O)O1`, the growth was 11.9% with HCT-15 colon; 4.12% (active) in the experiment with HT29 colon; 38.4% in the experiment with SNB-75 CNS; 28.6% in the experiment on SNB-19 CNS; 20.5% with U251 CNS; 27.6% with PC-3 prostate. In addition, the growth is -94% (active) in the experiment on SK-MEL-5 melanoma; 12.3% with UACC-62 melanoma; -63% (active) with LOX IMVI melanoma; -16.6% (active) in the experiment on SK-MEL-28 melanoma; -14.3% (active) with SK-MEL-2 melanoma; 6.77% (active) in the experiment on EKVX NSCLC. Also, the growth in the experiment with SN12C renal is 9.7% (active); in the experiment with UO-31 renal it was 1.16% (active); with TK-10 renal, 30.8%; in the experiment with ACHN renal, 5.56% (active); with CAKI-1 renal, -15.7% (active); in the experiment with A498 renal, -42.8% (active). Also, the growth was 9.09% (active) in the experiment on CCRF-CEM leukemia and -41.3% (active) in the experiment with MOLT-4 leukemia.

Regarding `Cc1nn(-c2ccccc2)c(Cl)c1/C=N\N=c1/sc2ccccc2n1C`, the growth was 103% with HCT-15 colon; 93.3% in the experiment on HT29 colon; 107% in the experiment on SNB-75 CNS; 98.6% in the experiment on SNB-19 CNS; 103% with U251 CNS; 89.5% in the experiment on PC-3 prostate. In addition, the growth in the experiment with SK-MEL-5 melanoma was 104%; with UACC-62 melanoma, 87.1%; in the experiment with LOX IMVI melanoma, 117%; in the experiment with SK-MEL-28 melanoma, 103%; in the experiment on SK-MEL-2 melanoma, 114%; in the experiment on EKVX NSCLC it was 110%. For the same compound, the growth was 86.8% with SN12C renal; 93% in the experiment with UO-31 renal; 99.1% with TK-10 renal; 107% with ACHN renal; 101% with CAKI-1 renal; 83.1% in the experiment on A498 renal. The growth in the experiment with CCRF-CEM leukemia was 92.7%.

In the case of `N#Cc1c(-c2ccccc2)nc2c(c(-c3ccccc3)nn2-c2ccccc2)c1-c1ccc(O)cc1`, the growth in the experiment on HCT-15 colon is 34.8%; in the experiment with HT29 colon, 84.7%; with SNB-75 CNS, 33.2%; with SNB-19 CNS, 39.3%; with U251 CNS it was 24.3%; in the experiment on PC-3 prostate, 4.85% (active). In addition, the growth with SK-MEL-5 melanoma is 59%; in the experiment on UACC-62 melanoma, 61.5%; in the experiment with LOX IMVI melanoma, -48.3% (active); with SK-MEL-28 melanoma, 49.1%; in the experiment with SK-MEL-2 melanoma it was 72.7%; in the experiment on EKVX NSCLC, 45.2%. Moreover, the growth with SN12C renal was 61.9%; with UO-31 renal, 27.9%; with TK-10 renal, 21.7%; in the experiment with ACHN renal, 42.3%; with CAKI-1 renal, 53.4%; with A498 renal, -1.01% (active). Also, the growth in the experiment with CCRF-CEM leukemia was 22.1%.

`Cc1ccc(-c2csc(NC(=O)CSc3nc(-c4ccccc4)cc(=O)[nH]3)n2)cc1`: the growth in the experiment with HCT-15 colon was 94.5%; in the experiment with HT29 colon, 102%; in the experiment on SNB-75 CNS it was 96.1%; in the experiment with SNB-19 CNS, 87.5%; in the experiment on U251 CNS it was 92.2%; in the experiment on PC-3 prostate it was 86.5%. In addition, the growth with SK-MEL-5 melanoma was 87.4%; in the experiment with UACC-62 melanoma it was 70%; with LOX IMVI melanoma, 96.5%; with SK-MEL-28 melanoma it was 97.5%; with SK-MEL-2 melanoma, 89.4%; with EKVX NSCLC, 90.9%. Besides, the growth in the experiment with SN12C renal was 94.9%; in the experiment with UO-31 renal, 76%; in the experiment on TK-10 renal, 108%; in the experiment with ACHN renal, 91.7%; in the experiment on CAKI-1 renal, 90.7%; with A498 renal, 97.8%. In addition, the results for the growth with CCRF-CEM leukemia and in the experiment on MOLT-4 leukemia were 88.8% and 74.2%, respectively.
